# ELG1 genotox: genotoxicity induction in ELG1-luciferase HEK293T cells. AID 504466. 330,000 compounds, 1.3% hits. HEK293T ELG1-luciferase reporter, luminescence, 16 h. Potency, µM (top dose mostly 46 µM), for inactives: at the highest dose activity change, positive = activation, most hits filed as activators; further: % of control where 0% means no effect; nearly all actives have a fitted effect of over 60% in size
#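 HEK293T cells expressing luciferase-tagged ELG1 were treated with compound or DMSO for 16 hr at 37°C. Luciferase activity was then read after 30 min with ONE-Glo at room temperature; rising signal flags genetic stress.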
# ELG1 DNA repair: ELG1-dependent DNA repair inhibition; HEK293T ELG1-luciferase reporter, luminescence, 16 h; DNA damage induced by 5-fluorouridine; AID 504467; Potency, µM (series often up to 46.1 µM), for the others: at the highest dose activity change, negative = inhibition, usual class: inhibitors; 330,000 compounds, 2.3% hits; further: on the % scale 0 is the no-effect control and ±100 the full control effect; nearly all actives have a fitted effect of over 55% in size
#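 Cells (2,000 per well) received 5-fluorouridine plus test compound or DMSO and were incubated 16 hr at 37 °C, 5% CO2. Luciferase activity was read by luminescence 30 min after ONE-Glo addition; signal suppression marked inhibition of damage-induced ELG1 function.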
# Rab9 promoter act: activators of Rab9 promoter | 320,000 compounds, 2.8% hits | AID 485297 | Potency, µM (doses to about 9.22 µM), without a hit: at the highest dose activation, negative = inhibition, usual class: activators | Huh7 Rab9 promoter-luciferase reporter, luminescence, 24 h; further: % of control where 0% means no effect; nearly all actives have a fitted effect of over 60% in size
#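 Steps: seed 1500 Huh7 Rab9-luc cells per well, rest 2 h at 37 °C; add compound in DMSO; incubate 24 h; add luciferase reagent, 10 min ambient; read luminescence.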
# SMN2 splice up: increases expression of the SMN2 splice variant | HEK293 SMN2-luciferase splicing reporter, luminescence, 30-36 h | Potency, µM (series often up to 46.1 µM), for inactives: at the highest dose activity change, positive = activation, hits mostly activators | 210,000 compounds, 2.8% hits; further: % of control where 0% means no effect; nearly all actives have a fitted effect of over 55% in size
#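 qHTS luciferase splicing reporter: luminescence rises when SMN2 exon 7 is included in transfected HEK293 cells. Compound exposure lasted 30-36 h at 37C, with 4.5 mM final sodium butyrate as control, followed by a ONE-Glo read.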
# NPC1 prom act: NPC1 promoter activation; 320,000 compounds, 2.4% hits; Potency, µM (titrated, usually from 9.22 µM), for inactives: at the top dose activation, usual class: activators; AID 485313; Huh7 NPC1 promoter luciferase reporter, 24 h; further: % of control where 0% means no effect; nearly all actives have a fitted effect of over 60% in size
#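 Readout is luciferase luminescence, reflecting NPC1 promoter activation in stably transfected Huh7 cells after 24 h compound exposure at 37 °C in reduced-serum medium with 10% FBS.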
# FLuc modulator: firefly luciferase modulation, counter-screen for miR-21 project; 360,000 compounds, 6.9% hits; purified FLuc, Km substrates, luminescence inhibition; Potency, µM (doses to about 57.5 µM), for inactives: at the highest dose activity change, negative = inhibition, usual class: inhibitors; AID 588342;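 further: plate controls were vehicle for no effect and reference inhibitor for full effect; nearly all actives have a fitted effect of over 55% in size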
# Target sequence (P08659 whole entry, looked up): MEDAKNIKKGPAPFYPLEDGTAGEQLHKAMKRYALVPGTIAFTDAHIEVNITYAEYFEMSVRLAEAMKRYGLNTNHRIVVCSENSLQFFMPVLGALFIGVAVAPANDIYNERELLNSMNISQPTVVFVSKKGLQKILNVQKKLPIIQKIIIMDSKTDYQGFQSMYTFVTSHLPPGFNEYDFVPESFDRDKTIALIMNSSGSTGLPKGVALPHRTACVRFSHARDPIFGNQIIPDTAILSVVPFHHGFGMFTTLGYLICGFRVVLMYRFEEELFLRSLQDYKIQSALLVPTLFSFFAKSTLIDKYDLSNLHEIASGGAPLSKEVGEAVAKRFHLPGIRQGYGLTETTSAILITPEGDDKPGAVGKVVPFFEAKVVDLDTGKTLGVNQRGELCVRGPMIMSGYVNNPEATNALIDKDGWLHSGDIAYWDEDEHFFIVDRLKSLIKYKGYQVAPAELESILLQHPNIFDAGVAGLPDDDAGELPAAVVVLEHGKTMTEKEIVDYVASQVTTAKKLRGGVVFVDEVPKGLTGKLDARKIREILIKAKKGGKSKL
#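 Purified P. pyralis luciferase (10nM final) with 10uM D-luciferin and 10uM ATP (Km levels) in 50mM Tris acetate pH 7.5, 10mM Mg acetate, 0.01% Tween-20, 0.05% BSA; qHTS 6-point titration, ~60 µM downward; luminescence read.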
# An asterisk follows results filed as active; ? = inconclusive; / = no result given; ! = not active in a repeat; [ ] = dose if it differs, or a comment. Most compounds without a hit are left out; they make up all but 9.4% or so of the library. The call rests on the fitted dose curve; in most records, active means well fitted curve in the direction sought with a large enough effect; inconclusive means small, poorly fitted or top-dose-only effect, or another doubt; inactive means no such curve, though single readings can be large; an effect the other way counts as inactive or inconclusive. Potency means the concentration at half of the fitted maximal effect.
SMILES,ELG1 genotox,ELG1 DNA repair,Rab9 promoter act,SMN2 splice up,NPC1 prom act,FLuc modulator
O=C(CSCc1ccccc1)Nc1ccc(F)c(F)c1,?,?,?,?,24%,17µM*
COc1cccc(N2CCN(C(=O)c3ccc4nc(N5CCCCC5)sc4c3)CC2)c1,?,?,?,-22%,?,19µM*
COc1ccc(CNC(=O)CCc2c(C)c3cc4c(C)c(C)oc4cc3oc2=O)cc1OC,/,/,/,2%,/,-7%
CCOC(=O)c1nc2c(ccc3ccccc32)cc1C,5%,0%,0%,/,-1%,15µM*
COc1ccc(C(=O)N/N=C(\C)c2cccc(NC(=O)c3ccc(F)cc3)c2)c(OC)c1,3%,?,30%,/,30%,4.3µM*
O=C(/C=C/c1cccs1)Nc1ccc(Br)cn1,9.2µM*,?,?,14µM*,?,3µM*
O=C(COC(=O)Cc1ccc2c(c1)OCCO2)Nc1ccc(S(=O)(=O)N2CCCC2)cc1,1%,0%,-1%,25%,3%,2%
CCn1cc(Br)c(C(=O)Nc2ccc(F)c(Cl)c2)n1,?,?,2.8µM*,11%,2.2µM*,17µM*
CCOC(=O)Cc1ccc(NC(=O)N2CC(CC)Oc3ccccc32)cc1 (stereo not given),/,/,/,/,/,1%
COc1cccc(C(=O)N2c3nc(-c4ccco4)nn3C3(CCCCC3)[C@@H]3CCCC[C@@H]32)c1,/,/,/,/,/,1%
CC(C)c1ccc(Nc2nc(CC(=O)O)cs2)cc1,?,?,1.4µM*,/,1.3µM*,2.1µM*
COc1cc(NC(=S)Nc2ccc3c(c2)OCCO3)cc(OC)c1OC,11%,?,14%,/,5%,-19%
COC(=O)c1ccccc1NC(=O)c1ccc2c(Cl)c3c(nc2c1)CCCC3,/,/,/,-1%,/,12µM*
Cc1ccn2c(CCc3nnc4cc(C)ccn34)nnc2c1,/,/,/,-7%[9.22 µM],/,/
Cc1ccc(C2=CC(c3ccccc3F)n3c(nc4ccccc43)N2)cc1C (stereo not given),/,/,/,/,/,6µM*
O=[N+]([O-])c1cc(O)c2ncccc2c1,-10%,2.6µM*,-34%,-105%,-39%,0%
Cc1cc(N/N=C/c2ccccc2O)c2ccccc2n1,11%,-6%,-4%,/,4%,15µM*
COc1ccc2cnn(-c3ccc(OC(F)(F)Cl)cc3)c(=O)c2c1OC,4%,28%,26%,/,21%,0%
CC1CCc2c(sc(NC(=O)c3cc(-c4cccc(Cl)c4)on3)c2C(N)=O)C1 (stereo not given),/,/,/,5%,/,3%
CCCCS(=O)CC(O)CSc1nc(-c2ccc(OC)cc2)cc(-c2ccccc2)c1C#N (stereo not given),/,/,/,0%,/,-2%
Cc1ccc(C)n1-c1ccc(N2CCOCC2)cc1,11%,?,-12%,21%,1%,3%
COc1ccc(Nc2ccncc2[N+](=O)[O-])cc1,-10%,5.8µM*,-5%,-21%,0%,-5%
CCCc1ccc(-c2cc(C(=O)NCCc3ccc(S(N)(=O)=O)cc3)c3ccccc3n2)cc1,1%,?,2.8µM*,?,?,0.67µM*
Cc1ccc(-n2nc3ccc(N)cc3n2)c(C)c1,?,?,22%,/,2%,7.6µM*
CCn1c(O)c(C=Nc2ccccc2)sc1=S,?,?,2.8µM*,/,?,9.5µM*
SMILES,ELG1 genotox,ELG1 DNA repair,Rab9 promoter act,SMN2 splice up,NPC1 prom act,FLuc modulator
O=[N+]([O-])c1ccccc1-c1ccc(C(=S)N2CCCCC2)o1,?,?,3.2µM*,/,2µM*,8.5µM*
COc1ccc(CCNC(=O)CSc2nnc(-c3ccc(C)cc3)c(-c3ccc(C)cc3)n2)cc1OC,/,/,/,/,/,-12%
O=C(Cn1c2ncccc2c(=O)n1-c1ccccc1)Nc1cccc(C(F)(F)F)c1,/,/,/,/,/,-5%
Cc1ccc(-c2cc(C(=O)Nc3ccc(S(=O)(=O)Nc4nc(C)cc(C)n4)cc3)c3ccccc3n2)cc1,2%,4%,3%,14µM*,1%,17µM*
CN(C)c1ccc(CNC(=O)C2COc3ccccc3C2)cc1 (stereo not given),/,/,/,/,/,-16%
COc1ccc2cnn(-c3ccc(C)cc3)c(=O)c2c1OC,15µM*,?,?,27%,?,24µM*
CN(C)c1ccc(-c2c(-c3ccc4c(c3)OCO4)noc2-c2ccsc2)cn1,-1%,?,9%,/,10%,?
O=C(c1ccc2oc(CCCc3ccccc3)nc2c1)N1CCCC(CCCO)C1 (stereo not given),2%,?,18%,/,6%,-14%
Cc1cc(C)c2sc(N(Cc3cccnc3)C(=O)CCOc3ccccc3)nc2c1,/,/,/,/,/,-8%
COc1ccc(N(C(=O)COc2ccccc2OC)S(=O)(=O)c2ccc(Cl)cc2)cc1,/,/,/,-18%,/,0%
CCC(CC)C(=O)Nc1ccccc1C(=O)OCc1cc(=O)n2nc(C3CCCCC3)sc2n1,/,/,/,/,/,-5%
CCCCc1ccc(-n2nc3cc(C)c(NC(=O)c4ccc(C#N)cc4F)cc3n2)cc1,/,/,/,-5%,/,-2%
CCn1c(C)nc2cc(C(=O)N/N=C(\C)c3ccccc3O)ccc21,5%,?,?,?,?,13µM*
CCCS(=O)(=O)Nc1cc2c(cc1NCc1ccccc1)n(C)c(=O)n2C,/,/,/,5.6µM*,/,?
CN(C)c1ccc(-c2nnn(Cc3ccccc3Br)n2)cc1,?,22%,?,12%,?,13µM*
N/C(=N\OC(=O)CC1CCCCC1)c1ccc(Cl)cc1,?,?,-5%,/,4%,7.6µM*
CCCCC(=O)Nc1cc(-c2nc3cccnc3s2)ccc1C,/,/,/,/,/,-10%
CCn1cc(S(=O)(=O)Nc2ccc3c(c2)OCCO3)cn1,?,?,-9%,/,3%,17µM*
Cc1ccc(C(=O)Nc2nnc(S(=O)(=O)N3CCCCCC3)s2)cc1,15%,-2%,0%,/,-3%,9.5µM*!
Clc1ccccc1-c1nc(-c2ccc(Br)o2)no1,4.1µM*,?,0.71µM*,/,1.3µM*,1.2µM*
COc1ccccc1CNC(=O)C(=O)c1cn(CC(=O)N2CCOCC2)c2ccccc12,4%,?,12%,/,-1%,?
CCN(CC)S(=O)(=O)c1ccc(C(=O)Nc2nnc(-c3ccco3)o2)cc1,-17%,21µM*,-2%,-68%,-7%,-19%
Cc1cc(N/N=C/c2c(O)ccc3ccccc23)nc(-c2ccccc2O)n1,1%,23µM*,-10%,-28%,0%,-18%
CC(=O)Nc1nonc1-c1nnc(SCC(=O)Nc2cc(C)cc(C)c2)n1-c1ccccc1,/,/,/,/,/,-7%
COc1ccc(-c2cc(=O)c3cc(OC)ccc3[nH]2)cc1,9.2µM*,?,1.4µM*,2.5µM*,3.5µM*,3.4µM*
COc1ccc(-c2cc(C(=O)NC3CCCC3)no2)cc1OC,7%,?,25%,2%,?,-3%

# Screening data as filed in PubChem.
